Sampled rows, rich in hits. Any-hit rate of the full collection: about 2.3%.
CHRM1 antagonist: human M1 muscarinic receptor antagonists, primary screen, CHO-K1 cells, Fluo-8 calcium fluorescence, 1536-well; Muscarinic acetylcholine receptor M1 (Homo sapiens), P11229; CHO-K1 hM1, ACh EC80 antagonist; inhibition, % at 3 µM; 360,000 compounds, 1.3% hits;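 active = percent inhibition above its own plate's cutoff, namely the mean of that plate's compound wells plus 3 SD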;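 note: peak over basal fluorescence ratio during 140 s after agonist addition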
Target sequence (P11229 whole entry, looked up): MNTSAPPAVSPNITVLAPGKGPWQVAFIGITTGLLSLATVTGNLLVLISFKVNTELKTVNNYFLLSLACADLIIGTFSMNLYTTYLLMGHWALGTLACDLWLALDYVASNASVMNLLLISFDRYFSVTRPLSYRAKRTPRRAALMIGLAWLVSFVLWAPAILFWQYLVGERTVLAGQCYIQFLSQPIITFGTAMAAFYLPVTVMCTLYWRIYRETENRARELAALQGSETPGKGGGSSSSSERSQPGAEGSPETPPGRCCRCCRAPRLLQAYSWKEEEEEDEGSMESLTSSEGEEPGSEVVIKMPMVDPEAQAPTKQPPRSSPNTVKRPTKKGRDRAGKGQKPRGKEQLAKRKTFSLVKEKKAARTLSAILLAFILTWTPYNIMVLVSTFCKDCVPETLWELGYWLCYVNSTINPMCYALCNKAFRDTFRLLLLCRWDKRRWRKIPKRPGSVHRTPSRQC
M1 PAM parental: nonselective calcium activators in parental CHO-K1 cells, primary screen, counter-screen for M1 PAM project, cell-based, Fluo-8 calcium fluorescence, full deck, 1536-well; 360,000 compounds, 0.02% hits; AID 602247, 2012; ATP EC20; 0% at ATP EC20, 100% at ATP max; activation, % at 3 µM;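 active = activation above the run cutoff, the mean activation of all test compounds plus 3 SD, cut at about 40% in these data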;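 note: peak over basal fluorescence ratio in a 140 s read after ATP addition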
CHRM1 PAM: human M1 muscarinic receptor positive allosteric modulators, primary screen, CHO-K1 cells, Fluo-8 calcium fluorescence, 1536-well | Muscarinic acetylcholine receptor M1 (Homo sapiens), P11229 | CHO-K1 hM1, ACh EC20; 0% = ACh EC20, 100% = maximal ACh | activation, % at 3 µM | 360,000 compounds, 0.088% hits | AID 588819, 2011; in the data active = activation above about 19%, passing the limit was not always enough
CHRM1 agonist: human M1 muscarinic receptor agonists, primary screen, Fluo-8 calcium fluorescence, CHO-K1 cells, HTS | Muscarinic acetylcholine receptor M1 (Homo sapiens), P11229 | CHO-K1 hM1, agonist mode; 0% DMSO, 100% acetylcholine EC100 | activation, % at 3 µM | 360,000 compounds, 0.33% hits;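 active = activation above the run's mean compound activation plus 3 SD, cut at about 16% in these data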;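 note: peak over basal fluorescence ratio within a 140 s kinetic read after compound addition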
CHO-K1 Ca ag: counter-screen for M1 agonists: effect in parental CHO-K1 cells | Fluo-8 calcium fluorescence; scaled to maximal ATP response, vehicle zero | 360,000 compounds, 0.48% hits | AID 602248, 2012 | activation, % at 3 µM; in the data active = activation above about 15%;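 note: untransfected CHO-K1 host cells lacking M1 receptor as counterscreen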
CHO-K1 Ca antag: M1 antagonist counterscreen hit in parental CHO-K1 cells | AID 602250 | 360,000 compounds, 0.6% hits | ATP-induced calcium, Fluo-8 fluorescence | inhibition, % at 3 µM;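 active = inhibition above a per-plate cutoff, the plate's mean sample inhibition plus 3 SD, cut at about 24% in these data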
Large screens that a line does not name were inactive.

CCCCC(=O)Nc1ccc(C(=O)Nc2cccnc2)cc1	none
COc1cc(-c2cc3nc4ccccc4n3c(N)c2C#N)cc(OC)c1OC	CHRM1 antagonist 36.9
Cc1nn(CC(=O)NC2CCS(=O)(=O)C2)c(C)c1[N+](=O)[O-] (stereo not given)	none
CC(CN1CCN(CCOCCO)CC1)CN1c2ccccc2Sc2ccc(Cl)cc21 (stereo not given)	CHRM1 antagonist 56
COc1ccc(NC(=O)CN(C)C2=NS(=O)(=O)c3ccccc32)cc1Cl	none
CC(=O)Nc1ccc(NC(=O)CN(C)CC(=O)Nc2ccccc2Br)cc1	CHRM1 antagonist 38.4
Cc1cccc(CSC(=N)N)c1	none
CN(C)c1ccc(-c2csc(C(O)c3ccc(F)c(F)c3)n2)cc1 (stereo not given)	CHRM1 antagonist 42.2, CHRM1 agonist 41.7, CHO-K1 Ca ag 34.8, CHO-K1 Ca antag 23.8
Cc1cccc(OCCC(=O)OCC(=O)N2c3ccccc3NC(=O)C2(C)C)c1	none
Cc1ccc([N+](=O)[O-])c(OCCN2CCC(Cc3ccccc3)CC2)c1	CHRM1 antagonist 84
NS(=O)(=O)c1ccc(NC(=S)NCCc2ccccc2)cc1	none
CN(CC(=O)Nc1ccccc1Cl)C(=O)Cn1cc(C(F)(F)F)cc(Cl)c1=O	none
CC1=Nc2ccccc2/C1=C/c1nc(-c2ccc(C)s2)oc1O	none
COc1ccc(CNCCc2ccc(Cl)cc2)cc1OCc1ccccc1	none
CC(=O)N1CCCc2cc(S(=O)(=O)N3CCCC(C(=O)N4CCN(c5ccccc5)CC4)C3)ccc21 (stereo not given)	CHO-K1 Ca ag 16
COc1cc(CN2C[C@@H](CO)O[C@@H](n3cnc4c(NC5CCC5)ncnc43)C2)cc(OC)c1OC	none
COc1cccc(-c2nn(C)c3sc(C(=O)N4CCOCC4)cc23)c1	none
CCc1nc2ccc(C(=O)N3CCCCC3)cn2c1N(CCC(C)C)CCN(C)C	none
CCn1c(SC(C)C(=O)NC2CCCC2)nc2cc(S(N)(=O)=O)ccc21 (stereo not given)	none
CCC(O)c1cc2c(cc1NC(=O)c1ccc(C)cc1)OCCO2 (stereo not given)	CHRM1 antagonist 26.3
O=C(Nc1nccs1)c1ccc(COc2ccccc2Cl)o1	none
CCN(CC(=O)Nc1cc(Cl)ccc1C)C(=O)c1cc([N+](=O)[O-])ccc1N1CCOCC1	none
COc1cc(C)c(Cl)cc1S(=O)(=O)NCCCN1CCOCC1	none
COc1cc(O)c(C(CC(=O)N2CCOCC2)c2ccc3c(c2)OCO3)c(OC)c1 (stereo not given)	CHRM1 antagonist 36
O=C(NC(NC(=S)Nc1ccc(Cl)cc1)C(Cl)(Cl)Cl)c1ccco1 (stereo not given)	none
C=C[C@H]1CN2CCC1C[C@H]2[C@H](O)c1ccnc2ccc(OC)cc12 (stereo not given in full)	none
Nc1nc(NCCCN2CCOCC2)nc(NCc2ccccc2)c1[N+](=O)[O-]	CHRM1 antagonist 66
O=c1c(Cc2ccc(F)cc2)c(O)ccn1CCCn1ccnc1	none
O=C(NCC1CCN(Cc2ccc(Cl)cc2)CC1)C1CCCN(c2ncnc3c2nc2n3CCCCC2)C1 (stereo not given)	CHRM1 antagonist 103
CN(C(=O)C(Cl)Cl)C1CC2C=CC1C2 (stereo not given)	CHO-K1 Ca ag 16
COC(=O)c1ccc(/C=N/OCC(=O)NC2CCCC(C)C2C)cc1 (stereo not given)	CHRM1 antagonist 30.6
O=C(/C=C/c1ccc(Cl)c(Cl)c1)NCCCn1ccnc1	none
CCCCOc1ccc(C(=O)N/C(=C\c2ccc(OC)cc2)C(=O)OCc2ccco2)cc1	CHO-K1 Ca ag 16
CC1CN(c2nc3c(c(=O)n(Cc4ccc(Cl)cc4)c(=O)n3C)n2C)CC(C)O1 (stereo not given)	CHO-K1 Ca antag 28
O=c1cc(-c2c(O)c3ccccc3n(Cc3ccccc3)c2=O)[nH][nH]1	CHO-K1 Ca ag 17
CCc1cc(C(=O)OCC(=O)N2CCC(c3ccccc3)=N2)sc1C	CHRM1 antagonist 48
COC(=O)[C@H](Cc1ccccc1)NC(=O)NCCC1=CCCCC1	CHRM1 antagonist 39.1
O=C(NCCCN1CCCC1)c1ccc2c(Cl)c3c(nc2c1)CCCC3	none

Screening results as filed in PubChem.
